Assay results from the supplement of paper PMC6089552.
Hit rate of the full screen: of about 3,200 compounds, about 300 (9.4%) showed activity. The sample holds actives, similar compounds and a random draw of the others, so the mix is not that of the screen. Unmarked numbers belong to inactive results.

Test system: A673/TR/shEF
Assay: cell viability (LOESS-normalised, relative to median of negative controls) (log2 ratio); higher = more viable cells (less compound effect), active = hit call of the paper (over 3 MAD below the median)
Conditions: treatment time: 72 h
How it was run: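 For three days, A673/TR/shEF Ewing sarcoma cells in 384-well plates (1,500 per well) were treated with library compounds at two or more concentrations or with DMSO controls, after doxycycline had been added or withheld 24 h beforehand to induce EWS-FLI1 shRNA knockdown. Viability was read by CellTiter-Glo luminescence on an Envision reader. The data were LOESS-corrected per plate, divided by the median of negative controls and log2-transformed.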

[1] = 0.25 µM, library screen: screen1, EWS-FLI1 expression: high (no doxycycline)
[2] = 0.25 µM, library screen: screen1, EWS-FLI1 expression: low (doxycycline-induced shRNA knockdown)
[3] = 2.5 µM, library screen: screen1, EWS-FLI1 expression: high (no doxycycline)
[4] = 2.5 µM, library screen: screen1, EWS-FLI1 expression: low (doxycycline-induced shRNA knockdown)
[5] = 0.103 µM, library screen: screen3, EWS-FLI1 expression: high (no doxycycline)
[6] = 0.103 µM, library screen: screen3, EWS-FLI1 expression: low (doxycycline-induced shRNA knockdown)
[7] = 0.308 µM, library screen: screen3, EWS-FLI1 expression: high (no doxycycline)
[8] = 0.308 µM, library screen: screen3, EWS-FLI1 expression: low (doxycycline-induced shRNA knockdown)
[9] = 0.926 µM, library screen: screen3, EWS-FLI1 expression: high (no doxycycline)
[10] = 0.926 µM, library screen: screen3, EWS-FLI1 expression: low (doxycycline-induced shRNA knockdown)
[11] = 2.8 µM, library screen: screen3, EWS-FLI1 expression: high (no doxycycline)
[12] = 2.8 µM, library screen: screen3, EWS-FLI1 expression: low (doxycycline-induced shRNA knockdown)
[13] = 8.3 µM, library screen: screen3, EWS-FLI1 expression: high (no doxycycline)
[14] = 8.3 µM, library screen: screen3, EWS-FLI1 expression: low (doxycycline-induced shRNA knockdown)
[15] = 25 µM, library screen: screen3, EWS-FLI1 expression: high (no doxycycline)
[16] = 25 µM, library screen: screen3, EWS-FLI1 expression: low (doxycycline-induced shRNA knockdown)
[17] = 0.25 µM, library screen: screen2, EWS-FLI1 expression: high (no doxycycline)
[18] = 0.25 µM, library screen: screen2, EWS-FLI1 expression: low (doxycycline-induced shRNA knockdown)
[19] = 2.5 µM, library screen: screen2, EWS-FLI1 expression: high (no doxycycline)
[20] = 2.5 µM, library screen: screen2, EWS-FLI1 expression: low (doxycycline-induced shRNA knockdown)

C=C1C[C@]23C[C@@]1(O)CC[C@H]2[C@@]12C=C[C@H](O)C(C)(C(=O)O1)[C@H]2[C@@H]3C(=O)O
cell viability (log2) [1]: 0.0797 | cell viability (log2) [2]: -0.049 | cell viability (log2) [3]: 0.109 | cell viability (log2) [4]: 0.00256

CC(C)C[C@H](NC(=O)[C@H](Cc1ccccc1)NC(=O)c1cnccn1)B(O)O
cell viability (log2) [5]: -0.242 (active) | cell viability (log2) [6]: -0.0845 | cell viability (log2) [7]: -2.56 (active) | cell viability (log2) [8]: -0.914 (active) | cell viability (log2) [9]: -3.95 (active) | cell viability (log2) [10]: -1.75 (active) | cell viability (log2) [11]: -4.24 (active) | cell viability (log2) [12]: -4.06 (active) | cell viability (log2) [13]: -4.26 (active) | cell viability (log2) [14]: -3.84 (active) | cell viability (log2) [15]: -4.26 (active) | cell viability (log2) [16]: -4.16 (active)

CC(C)C[C@H](NC(=O)[C@H](O)[C@H](N)Cc1ccccc1)C(=O)O
cell viability (log2) [17]: 0.14 | cell viability (log2) [18]: 0.0402 | cell viability (log2) [19]: 0.0931 | cell viability (log2) [20]: 0.0118

CC(C)C[C@H](NC(=O)[C@@H](O)[C@H](N)Cc1ccccc1)C(=O)O
cell viability (log2) [17]: 0.185 | cell viability (log2) [18]: -0.00499 | cell viability (log2) [19]: 0.106 | cell viability (log2) [20]: 0.0581

O=C(Nc1ccccc1Cl)C1c2ccccc2Oc2ccccc21
cell viability (log2) [1]: 0.0923 | cell viability (log2) [2]: 0.0427 | cell viability (log2) [3]: 0.118 | cell viability (log2) [4]: 0.00942

COC1CCC2(C)C(CCC3C2CCC2(C)C(C(C)CCCC(C)C)CCC32)C1 (centres undefined)
cell viability (log2) [1]: -0.00918 | cell viability (log2) [2]: 0.0236 | cell viability (log2) [3]: 0.0903 | cell viability (log2) [4]: 0.091

CCCCOc1ccc(OCCCN2CCOCC2)cc1
cell viability (log2) [1]: 0.172 | cell viability (log2) [2]: 0.0279 | cell viability (log2) [3]: 0.124 | cell viability (log2) [4]: 0.0578

CCCCCCCCCC(=O)NC(CN1CCOCC1)C(O)c1ccccc1 (centres undefined)
cell viability (log2) [17]: -0.53 (active) | cell viability (log2) [18]: -0.533 (active) | cell viability (log2) [19]: -1.39 (active) | cell viability (log2) [20]: -2.57 (active)

CCN1CCCC(OC(=O)C(c2ccccc2)c2ccccc2)C1 (centres undefined)
cell viability (log2) [1]: 0.0616 | cell viability (log2) [2]: 0.0736 | cell viability (log2) [3]: 0.223 | cell viability (log2) [4]: -0.0423

Cc1ccc(C(=O)NCCSc2ccccn2)cc1
cell viability (log2) [1]: 0.109 | cell viability (log2) [2]: 0.00816 | cell viability (log2) [3]: 0.117 | cell viability (log2) [4]: -0.0564

Cn1cnnc1SCC(=O)N1c2ccccc2C(C)(c2ccccc2)CC1(C)C (centres undefined)
cell viability (log2) [1]: 0.078 | cell viability (log2) [2]: 0.058 | cell viability (log2) [3]: 0.127 | cell viability (log2) [4]: 0.198

C[C@@H]1CC[C@H]2[C@](C)(CO)[C@@H](O)CC[C@]2(C)[C@@]12CC[C@@](CO)(CCO)O2
cell viability (log2) [1]: 0.0457 | cell viability (log2) [2]: -0.0603 | cell viability (log2) [3]: 0.0942 | cell viability (log2) [4]: 0.112

CC(C)(C)c1onc(OCP(=O)(O)O)c1CC(N)C(=O)O (centres undefined)
cell viability (log2) [17]: -0.0656 | cell viability (log2) [18]: 0.0767 | cell viability (log2) [19]: 0.0137 | cell viability (log2) [20]: 0.0837

N=C(N)c1ccc(N)cc1
cell viability (log2) [17]: 0.132 | cell viability (log2) [18]: 0.0859 | cell viability (log2) [19]: 0.0987 | cell viability (log2) [20]: 0.121

CCOC(=O)c1ccc(N)cc1
cell viability (log2) [1]: 0.113 | cell viability (log2) [2]: 0.151 | cell viability (log2) [3]: 0.0778 | cell viability (log2) [4]: 0.18

N=C1C=CC(=C(c2ccc(N)cc2)c2ccc(N)cc2)C=C1
cell viability (log2) [1]: -0.412 (active) | cell viability (log2) [2]: -0.563 (active) | cell viability (log2) [3]: -3.76 (active) | cell viability (log2) [4]: -3.35 (active)

CC(C)c1c(O)c(-c2cc3c(c(C(C)C)c2O)CCC2C(C)(C)CCCC32C)cc2c1CCC1C(C)(C)CCCC21C (centres undefined)
cell viability (log2) [1]: 0.108 | cell viability (log2) [2]: 0.109 | cell viability (log2) [3]: 0.0993 | cell viability (log2) [4]: 0.112

COC1=C(OC)C(=O)C(C/C=C(\C)CC/C=C(\C)CC/C=C(\C)CC/C=C(\C)CC/C=C(\C)CC/C=C(\C)CC/C=C(\C)CC/C=C(\C)CC/C=C(\C)CCC=C(C)C)=C(C)C1=O
cell viability (log2) [1]: 0.0717 | cell viability (log2) [2]: 0.153 | cell viability (log2) [3]: 0.193 | cell viability (log2) [4]: 0.233

COc1c(C)c2c(c(O)c1C/C=C(\C)CCC(=O)O)C(=O)OC2
cell viability (log2) (0.025 µM, library screen: screen2, EWS-FLI1 expression: high (no doxycycline)): 0.0161 | cell viability (log2) (0.025 µM, library screen: screen2, EWS-FLI1 expression: low (doxycycline-induced shRNA knockdown)): 0.0434 | cell viability (log2) [5]: 0.108 | cell viability (log2) [6]: 0.173 | cell viability (log2) [1]: 0.047 | cell viability (log2) [2]: -0.0419 | cell viability (log2) [17]: 0.0974 | cell viability (log2) [18]: 0.108 | cell viability (log2) [7]: 0.00407 | cell viability (log2) [8]: 0.0569 | cell viability (log2) [9]: 0.0822 | cell viability (log2) [10]: 0.0245 | cell viability (log2) [3]: 0.0367 | cell viability (log2) [4]: 0.00349 | cell viability (log2) [19]: 0.137 | cell viability (log2) [20]: -0.00198 | cell viability (log2) [11]: 0.147 | cell viability (log2) [12]: 0.096 | cell viability (log2) [13]: -0.0618 | cell viability (log2) [14]: -0.0369 | cell viability (log2) (25 µM, library screen: screen2, EWS-FLI1 expression: high (no doxycycline)): -0.533 (active) | cell viability (log2) (25 µM, library screen: screen2, EWS-FLI1 expression: low (doxycycline-induced shRNA knockdown)): -0.259 (active) | cell viability (log2) [15]: -0.488 (active) | cell viability (log2) [16]: -0.403 (active)

COc1c(C)c2c(c(O)c1C/C=C(\C)CCC(=O)OCCN1CCOCC1)C(=O)OC2
cell viability (log2) [5]: 0.051 | cell viability (log2) [6]: 0.0315 | cell viability (log2) [7]: 0.00041 | cell viability (log2) [8]: 0.00916 | cell viability (log2) [9]: -0.00635 | cell viability (log2) [10]: 0.0426 | cell viability (log2) [11]: 0.0529 | cell viability (log2) [12]: 0.0135 | cell viability (log2) [13]: -0.0785 | cell viability (log2) [14]: 0.0651 | cell viability (log2) [15]: -0.48 (active) | cell viability (log2) [16]: -0.33 (active)

C(#CC12CC3CC(CC(C3)C1)C2)CN1CCOCC1
cell viability (log2) [1]: 0.0887 | cell viability (log2) [2]: 0.0273 | cell viability (log2) [3]: 0.163 | cell viability (log2) [4]: 0.0455

Brc1ccccc1CN1CCN(Cc2ccco2)CC1
cell viability (log2) [1]: 0.15 | cell viability (log2) [2]: 0.0476 | cell viability (log2) [3]: 0.0744 | cell viability (log2) [4]: 0.0303

Cn1c(=O)[nH]c(=O)c2[nH]cnc21
cell viability (log2) [1]: 0.136 | cell viability (log2) [2]: -0.0262 | cell viability (log2) [3]: 0.111 | cell viability (log2) [4]: 0.0112

C=C(C)C1COc2cc3oc(=O)ccc3cc2O1 (centres undefined)
cell viability (log2) [1]: 0.0489 | cell viability (log2) [2]: 0.0843 | cell viability (log2) [3]: 0.0665 | cell viability (log2) [4]: 0.127

COc1ccc2c(c1)OC[C@@H](Cc1ccc(OC)c(OC)c1)[C@H]2O
cell viability (log2) [1]: 0.0776 | cell viability (log2) [2]: -0.01 | cell viability (log2) [3]: 0.0904 | cell viability (log2) [4]: -0.0561

C[N+]1(C)C2CC[C@H]1CC(OC(=O)C(O)c1ccccc1)C2 (some centres undefined)
cell viability (log2) [1]: 0.0981 | cell viability (log2) [2]: 0.0981 | cell viability (log2) [3]: 0.164 | cell viability (log2) [4]: -0.0226

O=c1oc2cc3occc3cc2c2oc3cc4c(cc3c12)OCO4
cell viability (log2) [1]: 0.103 | cell viability (log2) [2]: -0.01 | cell viability (log2) [3]: 0.0469 | cell viability (log2) [4]: 0.0004
